CendR NRP1 mod: alters CendR peptide binding to human NRP-1. O14786. FAM-RPARPAR peptide binding to NRP-1, fluorescence polarization. inhibition, % at 25 µM. hit rate 0.85% among 360,000;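 active = inhibition or corrected inhibition above about 18%, plus a signal ratio from 0.5 to 1.5, limit read from the data, passing the limit was not always enough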
NadD inh: NadD (S. aureus) enzyme inhibition; hit rate 0.78% among 360,000; purified NadD enzyme, colorimetric absorbance read-out; AID 602399; inhibition, % at 20 µM; in the data active = inhibition above about 26%
Myeloid diff 2: promotes myeloid progenitor differentiation; ER-HoxA9 myeloid progenitors, lysozyme-GFP differentiation, flow cytometry; hit rate 1% among 360,000; calls only at 10 µM; AID 624256;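 active = normalized GFP-positive differentiation at or above the plate's own cutoff, the solvent-only control mean plus 3 SD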;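 also: cells exposed to compound for four days before flow analysis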
FAS-TE inh: inhibitors of human fatty acid synthase thioesterase domain | P49327 | recombinant FAS-TE, OMFH fluorogenic substrate, fluorescence endpoint | inhibition, % at 15 µM | hit rate 0.67% among 360,000;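 active = compounds whose normalised, plate-corrected inhibition of enzyme fluorescence in the single-dose primary screen is 50% or more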;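 also: 0% = DMSO with enzyme and 100% = substrate without enzyme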
CRFBP-R2 block: antagonists of CRF-binding protein/CRF-R2 receptor complex; HEK293 CRF-R2/CRF-BP, CRF-induced calcium fluorescence; inhibition, % at 11.8 µM; hit rate 0.59% among 350,000;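 active = inhibition of the ligand-induced calcium signal above about 50% at the single tested concentration, limit read from the data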
Myeloid diff CP1: compounds promoting myeloid differentiation; calls only; hit rate 2% among 2,300; AID 651706; ER-HoxA9 myeloid progenitors, GFP/Mac1 double-positive flow; shares compounds with Myeloid diff 2;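 active = share of green or green-and-red cells above 9 and 9% in run 1 or 4 and 3% in run 2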
GFP autofluor: counter-screen for myeloid differentiation promoters: compound fluorescence; shares compounds with Myeloid diff 2; ER-HoxA9 myeloid progenitors, no estrogen, GFP autofluorescence flow cytometry; vehicle wells 0%, positive control 100%; fluorescence response, % (concentration not given with the values); hit rate 7.4% among 2,300; AID 651707;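 active = over 5% cells positive for green fluorescent reporter, or over 2% positive for both it and APC stain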;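 also: range taken on the double positive population between DMSO and positive control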
* hit, by the source's call; i = inactive; u = inconclusive; x = no result given; + = active, no number. Compounds with a hit are over-represented: about 3.6% of the library has one in this group of screens.

SMILES	CendR NRP1 mod	NadD inh	Myeloid diff 2	FAS-TE inh	CRFBP-R2 block	Myeloid diff CP1	GFP autofluor
COc1ccc(C2=Nc3ccccc3N(C(=O)c3ccc(C(F)(F)F)cc3)C2C(=O)Nc2c(C)cccc2C)cc1 (stereo not given)	-10	x	i	x	x	i	0
COc1cc(NC(=O)c2cccc3c(-c4cnn(C)c4)coc23)cc(OC)c1OC	-7	-8	+	-9	x	i	26*
CC(C)C1C(=O)N(Cc2cn(CC3CCCCC3)nn2)CCS(=O)(=O)N1Cc1ccc(-c2ccc(F)cc2)cc1 (stereo not given)	-8	5	i	25	14	i	0
O=C1NCCN1c1ccc(CN2CCN(C3CCCCC3)C(CCO)C2)cc1 (stereo not given)	-2	0	i	1	4	i	0
O=C(NCCN1CCOCC1)N1CCOCC1	-3	-1	i	-9	-17	i	0
O=C(/C=C\c1ccco1)NC(=S)Nc1ccccc1O	-64	-4	i	0	33	i	0
COc1ccc(C(=O)NC2CCCCCC2)cc1S(=O)(=O)N1CCCc2ccccc21	-7	3	i	26	7	i	0
CCn1c2ccccc2c2cc(NC(=O)COC(=O)c3ccccc3F)ccc21	-6	-2	i	21	6	x	x
COc1ccccc1NS(=O)(=O)c1cc(NC(=O)Cc2n[nH]c(=O)c3ccccc23)ccc1Cl	4	17	i	1	-26	i	0
COc1ccc(C(CNC(=O)c2ccc(Cl)c(NC(=O)c3cccs3)c2)N2CCCC2)cc1 (stereo not given)	-1	-6	i	-1	-14	x	x
Cc1ccc(S(=O)(=O)NCC(=O)N(CC(=O)NCC2CCCO2)Cc2ccccc2Cl)cc1 (stereo not given)	-6	1	i	-1	18	x	x
C=CC[N+]1(CC#Cc2ccccc2)CCCC1	5	-3	+	-3	20	i	0
COC(=O)c1ccc(NC(=O)CS(=O)(=O)c2ccccc2)cc1	5	2	i	-5	5	x	x
CCN(CC)S(=O)(=O)c1cc(NC(=O)COC(=O)C2CCC2)ccc1C	-5	0	i	-3	5	x	x
CCN1C(=O)[C@H]2[C@@H](c3ccc(C(F)(F)F)cc3)N[C@]3(CCCN(CC4CCCCC4)C3=O)[C@H]2C1=O	-5	3	+	18	-4	i	0
COc1ccc(C(=O)COC(=O)c2cnc(C)cn2)cc1OC	11	4	i	-3	1	i	0
N#Cc1c2nc3ccccc3nc2n2cc(NC(=O)c3ccc(F)cc3)ccc12	-34	7	i	-8	-83	i	3
COc1ccccc1Oc1nnnn1-c1ccc(C(N)=O)cc1	-2	-2	i	-8	-5	i	1
O=C(NCCc1ccccc1)c1ccccc1NS(=O)(=O)N1CCCC1	7	-8	i	11	15	i	0
Cc1ccc(S(=O)(=O)/N=C(/Nc2ccc([N+](=O)[O-])cc2)c2ccccc2)cc1	7	-6	u	30	-14	x	x
CCCc1cc(=O)n2nc(N3CCC(C(=O)NCc4ccco4)CC3)sc2n1	-10	-1	i	-3	-2	x	x
CC(=O)Nc1ccc(NC(=O)CSc2nnc(C)n2-c2ccccc2)cc1	-12	-6	i	-4	1	x	x
CCOC(=O)C1=C(C)Nc2sc(C(=O)c3ccc(F)cc3)c(N)c2C1c1ccc(C(=O)OC)cc1 (stereo not given)	-30	20	x	19	-24	x	x
Cc1cc2ncn(CC3CC3(Cl)Cl)c2cc1C (stereo not given)	9	8	i	0	-26	x	x
CCC/C=C/c1ccc(CN2C(C(C)C)C(=O)N(Cc3cn(CCC4OCCO4)nn3)CCS2(=O)=O)cc1 (stereo not given)	-34	-3	i	13	2	i	0
CC(CCCN1CCCC1)Nc1ccnc2cc(Cl)ccc12 (stereo not given)	-8	-2	i	-3	4	x	x
